This is an account of results in PubChem BioAssay.

The source made the active and inactive calls.

Assay [1] in a line: adipocyte viability effects, profiling panel, cell-based, 3T3-L1 adipocytes, calcein-AM fluorescence, 48 h, basal (AID 1163). Conditions: 3T3-L1 adipocytes viability, higher = more signal.
The nature of assay [2]: HepG2 cell viability effects, profiling panel, calcein-AM fluorescence, 48 h, basal (AID 1164). The settings on record: higher = more signal.
Assay [3] can be described thus: MM1S cell viability effects, profiling panel, calcein-AM fluorescence, 48 h, basal (AID 1165).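 Note: viability of MM1S multiple myeloma cells under basal unstimulated conditions.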 The settings on record: higher = more signal.
Assay [4] in a line: basal RPMI8226 viability, no added stimulus, profiling panel, cell-based, calcein-AM fluorescence, 48 h, PK04 Diversity Set (AID 1166).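 Note: cells grown under basal conditions without added stimulus.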 Conditions: RPMI8226 myeloma viability, higher = more signal.
A short description of assay [5]: basal HepG2 mitochondrial membrane potential changes, profiling panel, cell-based, JC-1 fluorescence, 24 h, 100 nL compound (AID 1167). Conditions: higher = more signal.
A short description of assay [6]: basal 3T3-L1 adipocyte mitochondrial potential changes, profiling panel, cell-based, JC-1 fluorescence, 3T3-L1 adipocytes, 24 h, 100 nL compound (AID 1168). The settings on record: JC-1 mitochondrial fluorescence, higher = more signal, called active from +8 up or from −8 down.
The nature of assay [7]: basal RPMI8226 mitochondrial membrane potential changes, profiling panel, cell-based, JC-1 fluorescence, 24 h, 100 nL compound (AID 1169). The settings on record: RPMI8226 myeloma, JC-1 mitochondrial potential fluorescence, higher = more signal.
Assay [8] is described as follows: basal MM1S mitochondrial membrane potential changes, profiling panel, cell-based, JC-1 fluorescence, 24 h, 100 nL compound (AID 1170). Conditions: higher = more signal.
The nature of assay [9]: A549 lung cancer cell viability effects, profiling panel, resazurin fluorescence, 24 h, PK04 Diversity Set (AID 1171). The settings on record: higher = more signal, called active from +8 up or from −8 down.
Assay [10] is described as follows: HepG2 liver cancer cell viability effects, profiling panel, resazurin fluorescence, 24 h, PK04 Diversity Set (AID 1172). The settings on record: higher = more signal. Background: Resazurin is reduced to fluorescent resorufin, in cell work by metabolically active cells.
A short description of assay [11]: basal S. cerevisiae growth modulation, no modifier, primary screen, OD600, strain BY4716, 24 h, basal condition (AID 1173). Conditions: OD600, 24 h, higher = more signal, called active from +8 up or from −8 down.
Assay [12] in a line: MM1S myeloma cell viability, profiling panel, resazurin fluorescence, basal, 24 h, PK04 Diversity Set (AID 1174). Conditions: higher = more signal, called active from +8 up or from −8 down.
The target in assay [13] is Dihydroorotate dehydrogenase (quinone), mitochondrial (Plasmodium falciparum (isolate 3D7)) (UniProt Q08210). In words: PfDHODH enzyme inhibitors, primary screen, biochemical, C-terminal His tag, absorbance 600 nm (AID 1175).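 Note: recombinant parasite enzyme with a five histidine tag at its C terminus.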 Conditions: DCIP absorbance 600 nm, higher = more signal, called active from +8 up or from −8 down.
Dihydroorotate dehydrogenase (quinone), mitochondrial (Plasmodium falciparum (isolate 3D7)), sequence (Q08210 whole entry, looked up): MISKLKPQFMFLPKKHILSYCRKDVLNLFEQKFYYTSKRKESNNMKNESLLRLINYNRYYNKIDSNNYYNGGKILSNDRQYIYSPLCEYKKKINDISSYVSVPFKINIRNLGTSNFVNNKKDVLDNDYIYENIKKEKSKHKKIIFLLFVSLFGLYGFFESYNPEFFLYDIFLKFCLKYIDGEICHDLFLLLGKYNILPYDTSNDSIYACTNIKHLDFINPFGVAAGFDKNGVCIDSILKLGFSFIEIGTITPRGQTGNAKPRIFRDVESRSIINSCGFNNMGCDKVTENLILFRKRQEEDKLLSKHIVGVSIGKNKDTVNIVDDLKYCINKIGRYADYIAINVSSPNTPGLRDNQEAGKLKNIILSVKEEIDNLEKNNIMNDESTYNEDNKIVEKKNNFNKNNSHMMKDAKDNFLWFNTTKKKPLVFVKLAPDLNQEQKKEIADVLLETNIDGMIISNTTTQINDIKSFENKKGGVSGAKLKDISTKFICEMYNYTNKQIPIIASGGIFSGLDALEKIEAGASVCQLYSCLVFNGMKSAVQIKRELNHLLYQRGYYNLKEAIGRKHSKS
The nature of assay [14]: S. cerevisiae RM11-1a growth modifiers, primary screen, strain RM11-1a, OD600, basal, 24 h (AID 1177).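 Note: cultures grown under basal conditions with no added stressor.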 The settings on record: OD600, 24 h, higher = more signal, called active from +8 up or from −8 down.
The nature of assay [15]: E. coli acrAB mutant growth effects, primary screen, E. coli filamentation inducers, strain DRC39, OD650, 24 h (AID 1178).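 Note: growth measured as culture turbidity by optical density at 650 nm.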 The settings on record: higher = more signal, called active from +8 up or from −8 down.
Assay [16] in a line: E. coli acrAB mutant growth effects, primary screen, E. coli filamentation inducers, strain DRC39, OD650, 48 h (AID 1179).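 Note: screen aims at cell division blockers that make cells filament.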 Conditions: E. coli DRC39 delta-acrAB growth, higher = more signal, called active from +8 up or from −8 down.
A short description of assay [17]: RPMI8226 myeloma cell viability, profiling panel, resazurin fluorescence, basal, 24 h, PK04 Diversity Set (AID 1180).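 Note: RPMI8826 multiple myeloma cell line at 5000 cells per well.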 The settings on record: higher = more signal.
In assay [18] the target is E3 ubiquitin-protein ligase XIAP (Homo sapiens) (UniProt P98170). As to the kind of experiment: XIAP binders, primary screen, biophysical, small-molecule microarray, fluorescence 635 nm (AID 1181).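 Note: score merges 667 nm emission and signal to noise over triplicate slides.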 Conditions: small-molecule microarray binding, higher = more signal.
E3 ubiquitin-protein ligase XIAP (Homo sapiens), sequence (P98170 whole entry, looked up): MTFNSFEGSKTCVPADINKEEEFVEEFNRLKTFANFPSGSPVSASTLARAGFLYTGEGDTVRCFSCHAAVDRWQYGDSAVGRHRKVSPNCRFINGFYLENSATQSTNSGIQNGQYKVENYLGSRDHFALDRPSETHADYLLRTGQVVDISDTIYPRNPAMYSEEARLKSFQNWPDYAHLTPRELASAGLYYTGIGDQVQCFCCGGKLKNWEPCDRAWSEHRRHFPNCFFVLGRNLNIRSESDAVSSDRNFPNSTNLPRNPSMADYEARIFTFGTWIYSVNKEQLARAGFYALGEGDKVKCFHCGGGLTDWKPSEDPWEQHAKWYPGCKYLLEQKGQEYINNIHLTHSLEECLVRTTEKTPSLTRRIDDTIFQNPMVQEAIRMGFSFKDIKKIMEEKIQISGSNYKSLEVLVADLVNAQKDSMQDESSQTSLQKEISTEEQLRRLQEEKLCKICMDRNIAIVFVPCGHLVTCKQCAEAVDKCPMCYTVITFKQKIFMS
Assay [19] has as its system XIP peptide (Xip251-270) binding. In words: small-molecule binders of XIP peptide, primary screen, biochemical, small-molecule microarray, fluorescence 635/667 nm, 0.1 µg/mL protein (AID 1182). The settings on record: fluorescent protein binding, 635 nm, higher = more signal, called active from +8 up or from −8 down.
For a further assay, the system named is XIP peptide (Xip251-270). As to the kind of experiment: small-molecule binders of XIP peptide, primary screen, biochemical, small-molecule microarray, fluorescence 635/667 nm, 0.5 µg/mL protein (AID 1183). Conditions: small-molecule microarray binding, fluorescence 635 nm; higher = more signal.

For `C=C(CCCC)/C(=C/C[C@@H](OC(=O)c1ccncc1)c1ccc(OCCO)cc1)c1cnc2ccccc2c1`, the z-score in [1] was 1.56; in assay [2], -0.375; in assay [3], -1.52; in [4] it was -0.393; in assay [5], 2.07; in [6], -0.0617 (inactive). In addition, the z-score in [7] is -0.344; in assay [8], 0.279; in [9] it was 0.395 (inactive); in assay [10], 0.0347; in [11], -2.64 (inactive); in assay [12], 0.803 (inactive). In addition, the z-score was 0.365 (inactive) in [14], 1 (inactive) in assay [15], 0.734 (inactive) in [16] and 1.59 in [17]. Besides, the composite z-score was -2.2 (inactive) in assay [13], -0.035 in [18], 0.384 (inactive) in [19] and 0.697 in the assay with XIP peptide (Xip251-270).
Take `COCCOC(=O)N1C(=O)[C@@]2(c3cc(C#CCNC(N)=O)ccc31)[C@H](c1ccccc1OCCO)N1[C@H](c3ccccc3)[C@H](c3ccccc3)OC(=O)[C@H]1[C@@H]2C(=O)Nc1nc2ccccc2s1`: the z-score in assay [1] was 1.32; in assay [2], -0.272; in assay [3] it was -1.56; in [4] it was 0.501; in [5] it was -2.92; in assay [6], 1.04 (inactive). The z-score in assay [7] was -1.06; in assay [8] it was -1.32; in assay [9], 0.627 (inactive); in assay [10] it was 0.0177; in assay [11], -0.267 (inactive); in assay [12], 1.22 (inactive). The z-score was 1.17 (inactive) in assay [14], -0.17 (inactive) in [15], 0.599 (inactive) in [16] and 1.39 in assay [17]. Also, the composite z-score is -0.183 (inactive) in assay [13], 0.396 in assay [18], -0.377 (inactive) in assay [19] and 0.501 in the assay with XIP peptide (Xip251-270).
Regarding `CC(C)C[C@@H]1NC(=O)[C@H]2C[C@@H](C(=O)NCCCC[N+](C)(C)C)[C@@H](c3cccc(OCCO)c3)N2C1=O`, the z-score in assay [1] is 0.753; in assay [2] it was -0.131; in assay [3], 0.0808; in [4], -0.583; in assay [5], 1.22; in [6], 1.37 (inactive). Besides, the z-score was -0.173 in assay [7]; 0.0969 in assay [8]; -0.474 (inactive) in assay [9]; 0.417 in assay [10]; -0.553 (inactive) in [11]; 0.932 (inactive) in [12]. The z-score in assay [14] is -0.915 (inactive); in assay [15] it was 0.709 (inactive); in assay [16], 0.569 (inactive); in [17], 0.33. The composite z-score was -30.9 (active) in assay [13], -0.0476 in assay [18], 1.85 (inactive) in assay [19] and 0.705 with XIP peptide (Xip251-270).
Turning to `NCCCCCNC(=O)[C@H]1C[C@H]2C(=O)NCC(=O)N2[C@H]1c1ccc(O)cc1`, the z-score is 1.46 in assay [1]; -0.252 in assay [2]; -0.249 in assay [3]; 0.502 in [4]; 0.848 in assay [5]; -0.36 (inactive) in [6]. For the same molecule, the z-score was -0.806 in assay [7]; 0.231 in [8]; 0.518 (inactive) in assay [9]; -1.2 in assay [10]; 0.375 (inactive) in assay [11]; 0.352 (inactive) in assay [12]. Moreover, the z-score in assay [14] was 0.774 (inactive); in assay [15], 0.172 (inactive); in [16], 0.214 (inactive); in assay [17], 1.18. In addition, the composite z-score in assay [13] was -0.0658 (inactive); in assay [18], -0.0918; in [19], 1.28 (inactive); with XIP peptide (Xip251-270), 0.57.
With `C/C=C/[C@@H](CCn1cc(CCO[Si](C(C)C)(C(C)C)C(C)C)nn1)[Si](C)(C)c1ccc(OC)cc1`, the z-score in assay [1] is 0.925; in [2], 0.359; in [3], -1.17; in [4], -1.21; in [5] it was 3.71; in assay [6], 1.12 (inactive). Moreover, the z-score in assay [7] is 0.236; in [8], 2.03; in [9] it was 7.86 (inactive); in [10], 4.46; in assay [11] it was -2.21 (inactive); in [12], 1.91 (inactive). For the same molecule, the z-score in assay [14] is -4 (inactive); in [15], 2.42 (inactive); in [16] it was 1.89 (inactive); in assay [17], 5.22. Further, the composite z-score in assay [13] is -1.14 (inactive); in [18] it was -0.169; in [19], -0.411 (inactive); with XIP peptide (Xip251-270), -1.48.
Regarding `COc1ccc([Si](C)(C)[C@H]2[C@H](CC(=O)N(CCO)Cc3ccccc3)O[C@@]3(C(=O)N(Cc4cccc(N5C(=O)COc6ccccc65)c4)c4ccccc43)[C@@H]2C)cc1`, the z-score is 0.446 in [1]; -0.647 in assay [2]; -0.945 in assay [3]; -2.66 in assay [4]; 0.502 in assay [5]; 1.2 (inactive) in assay [6]. The z-score in assay [7] is -0.943; in [8], -0.397; in assay [9], -0.899 (inactive); in assay [10] it was 0.0785; in assay [11] it was 0.337 (inactive); in assay [12], -1.48 (inactive). Besides, the z-score in [14] was 2.62 (inactive); in [15], 2.07 (inactive); in [16], 2.13 (inactive); in assay [17] it was -2.97. For the same molecule, the composite z-score in assay [13] is -0.149 (inactive); in assay [18] it was 0.0727; in [19], 1.65 (inactive); in the assay on XIP peptide (Xip251-270) it was 0.727.
As for `CC(C)[C@@H](C(=O)O)n1cc(-c2ccccn2)nn1`, the z-score is 1.05 in [1]; 0.106 in assay [2]; -0.0169 in [3]; 0.516 in [4]; 0.422 in assay [5]; 0.592 (inactive) in assay [6]. For the same molecule, the z-score in assay [7] is -0.276; in assay [8], 0.414; in assay [9], 0.756 (inactive); in assay [10], 0.735; in assay [11] it was -1.37 (inactive); in assay [12] it was 1.11 (inactive). For the same molecule, the z-score in [14] is -0.52 (inactive); in assay [15], 1.87 (inactive); in assay [16] it was 1.17 (inactive); in [17], 0.386. Further, the composite z-score was -0.206 (inactive) in [13], -0.0597 in assay [18], 0.353 (inactive) in [19] and -0.548 in the assay on XIP peptide (Xip251-270).
`C[N+](C)(C)CCCC[C@@H]1NC(=O)[C@@H]2C[C@H](C(=O)NCCCCCNC(=O)CS)[C@H](c3ccc(O)cc3)N2C1=O`: the z-score in [1] is 1.09; in assay [2], -0.792; in [3], -0.982; in [4], 0.027; in assay [5] it was 2; in assay [6], 0.385 (inactive). In addition, the z-score in assay [7] is 0.289; in assay [8], -0.336; in assay [9], 1.09 (inactive); in assay [10], -0.122; in assay [11], -1.15 (inactive); in assay [12] it was 0.941 (inactive). Also, the z-score is -1.36 (inactive) in assay [14], 0.513 (inactive) in assay [15], 0.355 (inactive) in assay [16] and 1.55 in assay [17]. Besides, the composite z-score in assay [13] was -1.15 (inactive); in assay [18], 0.0471; in assay [19], 0.609 (inactive); in the assay with XIP peptide (Xip251-270), 0.184.
For the molecule `C=CCNC(=O)[C@@H]1[C@H]2C(=O)O[C@H](c3ccccc3)[C@H](c3ccccc3)N2[C@H](c2ccc(O)cc2)[C@@]12C(=O)Nc1ccc(C#Cc3ccc(OC)cc3)cc12`, the z-score in assay [1] is 1.12; in assay [2], -2.27; in assay [3], -2.63; in assay [4] it was -4.22; in assay [5] it was -2.39; in assay [6], 2.94 (inactive). Moreover, the z-score in [7] is -1.16; in assay [8], -0.975; in [9], -1.58 (inactive); in assay [10], -0.322; in assay [11], -0.267 (inactive); in assay [12], -1.64 (inactive). Also, the z-score in assay [14] is -0.411 (inactive); in assay [15], -0.071 (inactive); in assay [16] it was 0.773 (inactive); in assay [17] it was -3.89. The composite z-score is -1.35 (inactive) in assay [13], -0.0932 in assay [18], 0.507 (inactive) in assay [19] and 0.543 in the assay with XIP peptide (Xip251-270).
